Results as given in PubChem BioAssay AID504332 (National Center for Advancing Translational Sciences (NCATS), 2011).
Hit rate of the full screen: of about 350,000 compounds, about 31,000 (8.9%) were called active. Another 15% or so got no clear call; they are omitted. Calls follow the shape of the dose curve; as a rule, active = well fitted inhibition curve with a large enough effect; inconclusive = small, poorly fitted or top-dose-only effect; inactive = no such curve, though single readings can be large or run the other way. Shown is part of a subset that was picked to be rich in actives.

Target: Histone-lysine N-methyltransferase EHMT2 (Homo sapiens) (UniProt Q96KQ7)
Sequence (Q96KQ7 913-1193 limits assumed): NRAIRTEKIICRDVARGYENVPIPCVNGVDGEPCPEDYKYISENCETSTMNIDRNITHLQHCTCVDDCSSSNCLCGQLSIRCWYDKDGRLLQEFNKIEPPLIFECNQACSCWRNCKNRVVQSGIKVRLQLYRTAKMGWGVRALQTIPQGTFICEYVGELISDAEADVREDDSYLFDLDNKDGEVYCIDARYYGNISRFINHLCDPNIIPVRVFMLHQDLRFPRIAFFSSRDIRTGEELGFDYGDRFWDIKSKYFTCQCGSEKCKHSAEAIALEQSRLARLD
Experiment: qHTS Assay for Inhibitors of Histone Lysine Methyltransferase G9a; also: nearly all actives have a fitted effect of over 75% in size
Conditions: G9a H3K9 monomethylation, AlphaScreen, 2 h; series mostly up to 59 µM; activity, negative = inhibition: at the top concentration
In short: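 AlphaScreen detection with an anti-monomethyl H3K9 antibody quantified product after a 2 h room-temperature reaction containing 500 nM biotinylated H3K9 peptide, 20 µM SAM and 20 nM enzyme, which had been preincubated 15 min with compound.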
% is scaled to controls: 0 for no effect and ±100 for the full control effect; potency is read from the fitted curve at half-maximal effect.

SMILES	Potency	activity, negative = inhibition
Cc1cc(C)nc(Nc2ncn[nH]2)n1	–	11.3% [at 102 µM] (inactive)
CCOc1ccccc1NC(=O)Cn1ncc2ccc([N+](=O)[O-])cc21	–	-50.6% [at 102 µM] (inactive)
O=C(/C=C/c1ccc(Cl)cc1Cl)c1cccnc1	8.91 µM (active)	–
O=C(Nc1cccc(-c2cccc(Cl)c2)c1)C1CCN(C2CCC2)CC1	–	-4.3% [at 0.0925 µM] (inactive)
COc1ccccc1-c1sc2ccccc2c1-c1ccc(Br)nc1	–	-0.161% [at 0.501 µM] (inactive)
Cc1ccc(C(=O)c2c(NC(=O)c3ccncc3)sc3c2CCCC3)cc1	15.8 µM (active)	–
CC(OC(=O)c1ccccc1N1C(=O)C2C3CCC(C3)C2C1=O)C(=O)c1ccccc1 (centres undefined)	–	5.86% (inactive)
O=C(CSc1nccn1Cc1ccc(F)cc1)NCc1ccccc1	–	-3.68% (inactive)
COc1ccccc1C1/C(=C(/O)c2ccc(C)cc2)C(=O)C(=O)N1Cc1ccco1 (centres undefined)	–	-8.27% (inactive)
CC(=O)c1ccc(S(=O)(=O)NCCC(=O)N2CCN(c3ccccn3)CC2)cc1	–	-0.0681% [at 12.7 µM] (inactive)
Cc1oc2ccc(O)c(CN3CCOCC3)c2c1C(=O)Nc1cccc(Cl)c1C	–	0.579% (inactive)
Cc1ccccc1NC(=O)NCC1CCN(Cc2cccc(Cl)c2)CC1	–	2.62% [at 2.33 µM] (inactive)
CC(=O)c1cccc(NC(=S)N2CCN(S(C)(=O)=O)CC2)c1	44.7 µM (active)	–
Cc1nn(-c2ccccn2)c2c1C(c1ccncc1)C1=C(CC(C)(C)CC1=O)N2 (centres undefined)	–	-38.3% (inactive)
O=C(COc1ccc(Cl)cc1)Nc1ccc2c(c1)OCO2	–	18.4% [at 102 µM] (inactive)
CCOC(=O)CSc1nc2sc3c(c2c(=O)[nH]1)CC(C)(C)OC3	–	-73.9% [at 102 µM] (inactive)
Cc1cccc(COc2ccccc2/C=N/Nc2ccc([N+](=O)[O-])cc2)c1	2.51 µM (active)	–
O=C(O)c1c(CNCc2cccc(F)c2)c2ccccc2n1Cc1ccccc1	–	-2.2% (inactive)
CCOC(=O)C1=C(CN2CCc3ccccc32)NC(=O)NC1c1cccc([N+](=O)[O-])c1 (centres undefined)	39.8 µM (active)	–
CCCCc1cc(=O)oc2cc(C)cc(OCc3nn[nH]n3)c12	–	17.7% (inactive)
Cc1ccc2sc(NNC(=O)c3ccc4c(c3)OCCO4)nc2c1C	10 µM (active)	–
CC1(C)O[C@@H]2[C@H](O1)[C@@H](CO)O[C@H]2n1c(N2CCCCC2)nc2c(N)ncnc21	–	9.14% [at 0.501 µM] (inactive)
O=C(CNC(=O)c1ccc2ccccc2c1)Nc1ncccc1O	–	20.5% [at 2.33 µM] (inactive)
CCOCC(=O)NCc1ccc2c(c1)cc(C)n2C	35.5 µM (active)	–

SMILES	Potency	activity, negative = inhibition
CON(C)S(=O)(=O)c1ccc2c(c1)NC(=O)C1CCCN21 (centres undefined)	25.1 µM (active)	–
COc1ccc(/C(O)=C2/C(=O)C(=O)N(c3nc(C)c(C)s3)C2c2ccco2)cc1 (centres undefined)	44.7 µM (active)	–
O=C(Nc1ccc2c(c1)OCO2)C1CC(c2c(F)cccc2Cl)=NO1 (centres undefined)	44.7 µM (active)	–
COc1ccc(-c2ccc(CCC(=O)O)n2-c2ccc(O)cc2)cc1	31.6 µM (active)	–
O=C(CSc1nnc(Nc2ccccc2)s1)Nc1cccnc1Cl	–	-22.7% [at 102 µM] (inactive)
NC(=O)c1ccsc1NC(=O)COC(=O)COc1ccc(C=O)cc1	–	-1.54% [at 12.7 µM] (inactive)
CCOc1ccc(CN2CCN(Cc3ccc(C)o3)CC2CCO)cc1 (centres undefined)	70.8 µM (active)	–
CCCc1nc2c([nH]1)C(c1cccnc1)C(C#N)=C(N)O2 (centres undefined)	–	4.38% (inactive)
COc1cccc(Cn2cnc3c([N+](=O)[O-])c(C)c(C)cc32)c1	–	-11.2% [at 102 µM] (inactive)
Cc1cc(Cl)ccc1N1C(=O)CC(SCCC(=O)O)C1=O (centres undefined)	10 µM (active)	–
CCC(=O)Nc1c(C(=O)N2CCN(c3ccc(F)cc3)CC2)oc2ccccc12	–	2.14% (inactive)
O=C(Nc1cn(-c2ccccc2)nc1-c1ccccc1)c1ccccc1	–	-4.14% (inactive)
COCCCC1CCN(C(=O)C2CCC(=O)N(C3CCCCCC3)C2)CC1 (centres undefined)	–	11.5% [at 102 µM] (inactive)
Cc1nc(SCc2ccc(F)cc2)c([N+](=O)[O-])[nH]1	25.1 µM (active)	–
Cc1cc(C)n(-c2ccc(C(=O)O)cc2[N+](=O)[O-])n1	–	-35.8% [at 102 µM] (inactive)
CN(C(=O)CSc1nncc2ccccc12)C1CCCCC1	50.1 µM (active)	–
CCOCc1c(C(=O)N2CCN(Cc3ccc(Br)s3)CC2)oc2ccccc12	–	16.1% [at 2.33 µM] (inactive)
CC1(C)CC(=O)C=C(c2cccc3c2Oc2ccccc2S3)C1	–	-4.23% [at 0.501 µM] (inactive)
CCOc1ccc(-c2cc3nc(C4CCN(C(=O)OC(C)(C)C)CC4)c(C(=O)Nc4cccc(CC)c4)cn3n2)cc1	–	-6.19% (inactive)
COc1ccc2c(CC(=O)OCC(=O)Nc3ccccc3[N+](=O)[O-])coc2c1	11.2 µM (active)	–
COc1ccc(C(=O)Nc2cc(C)ccc2NC(=O)COc2ccccc2)cc1	–	22.1% (inactive)
Cc1ccc(NS(=O)(=O)c2ccc3c(c2)CC(=O)N3)cc1Cl	–	-0.894% [at 12.7 µM] (inactive)
CCOC(=O)c1ccc(NC(=O)CC2C(=O)N(c3ccccc3)C(=O)N2Cc2cccs2)cc1 (centres undefined)	–	3.95% (inactive)
C[C@H](C(=O)CC(=O)OC(C)(C)C)[C@H](O)c1ccc(C(F)(F)F)cc1	79.4 µM (active)	–

SMILES	Potency	activity, negative = inhibition
O=C(NC1CC(=O)N(c2ccc(Cl)cc2)C1)C1CCCC1 (centres undefined)	–	12% (inactive)
COc1ccc(NC(=O)CSc2nnc(-c3ccccc3F)n2C2CC2)cc1S(N)(=O)=O	44.7 µM (active)	–
O=C1C=C(c2ccnc3cc(Cl)ccc23)C[C@@H](c2ccc3c(c2)OCO3)C1	–	-18.7% [at 0.501 µM] (inactive)
O=C(CSc1nnc(-c2ccncc2)n1C1CCCCC1)Nc1ccccc1	–	-7.6% [at 102 µM] (inactive)
CCCCc1ccc(NC(=S)N2CCCC(CO)C2)cc1 (centres undefined)	–	22.7% (inactive)
CCOc1ccc(CCNC(=O)COC(=O)CCS(=O)(=O)c2ccc(C)cc2)cc1OCC	–	-3.67% [at 0.501 µM] (inactive)
COc1cccc(NC(=S)NCc2ccco2)c1	–	-8.68% (inactive)
CCn1c(=O)c(=O)n(CC)c2cc(N3CCCCC3)c(NC(=O)c3ccc(Cl)cc3)cc21	–	1.91% [at 12.7 µM] (inactive)
O=S(=O)(c1ccc(Br)cc1)c1nnn2c1nc(NC1CCCCCC1)c1sccc12	–	-20.4% (inactive)
Cc1cc(C(=O)COc2ccccc2Cl)c(C)n1C1CC1	–	15.7% [at 0.501 µM] (inactive)
COc1ccc(Nc2nc(Cl)nc(NCc3ccco3)n2)cc1	–	8.73% (inactive)
CCOC(=O)c1ccc(NC(=O)c2ccc(NC(=O)C3CCCO3)cc2)cc1 (centres undefined)	–	10.1% [at 102 µM] (inactive)
CCN1CCN(Cc2c(O)ccc3oc(C)c(C(=O)Nc4ccc(C)cc4C)c23)CC1	–	-23.5% (inactive)
COc1cc(OC)c(C(=O)Nc2ccccc2-c2ccccc2)cc1OC	–	-48.3% [at 102 µM] (inactive)
Cc1nc2ccccc2c(=O)n1NC(=O)c1ccc(Cl)c([N+](=O)[O-])c1	–	-4.51% [at 2.33 µM] (inactive)
CC(C)(CCl)C(=O)Nc1ccc(Sc2ccc(F)cc2)cc1	–	-58.2% [at 2.33 µM] (inactive)
CCOC(=O)[C@H]1[C@H]2COc3ccc(OC)cc3[C@@H]2N2C(=O)c3ccc(F)cc3NC(=O)[C@@]12C	–	22.3% [at 2.33 µM] (inactive)
O=C(CCC1N=C2c3ccccc3N=C(SCc3ccccc3F)N2C1=O)NCCc1ccccc1 (centres undefined)	–	-4.93% (inactive)
Cc1ccc(Cl)cc1N(C)C(=O)Cn1nc(Cc2cccnc2)c2ccccc2c1=O	–	-0.885% (inactive)
C/C(=N\NC(=O)c1cccnc1)c1ccc(-c2ccccc2)cc1	–	3.29% [at 102 µM] (inactive)
Cc1ccc(C(=O)N2c3ncnn3C3(CCCCC3)[C@@H]3CCCC[C@@H]32)cc1	–	-3.48% (inactive)
COc1cccc(NC(=O)c2ccccc2N(Cc2ccccc2)S(C)(=O)=O)c1	–	19.2% [at 0.501 µM] (inactive)
Cc1ccc(CN2CC(C(=O)NNC(=O)Cn3ccc(C(F)(F)F)n3)CC2=O)cc1 (centres undefined)	–	-2.67% [at 12.7 µM] (inactive)
CC(=O)NC(CC(=O)O)c1ccc(F)cc1 (centres undefined)	–	-46.2% [at 102 µM] (inactive)

SMILES	Potency	activity, negative = inhibition
COc1ccc(-c2cn3c(n2)sc2cc(C(=O)Nc4ccccc4F)ccc23)cc1	–	5.43% (inactive)
COc1ccccc1CCNC(=O)CN1C(=O)NC2(CCCC2)C1=O	–	8.45% [at 0.501 µM] (inactive)
COc1ccc(Cn2c(C(=O)O)c(CNCCc3cccs3)c3ccc(OC)cc32)cc1	–	6.08% (inactive)
CCNC(=O)Cn1nc(C)n2c(cc3c(OC)cccc32)c1=O	–	11.3% (inactive)
Cc1cc(NC(=O)C2CCC(CNS(=O)(=O)c3ccc(Br)s3)CC2)ccc1Br (centres undefined)	–	-2.51% (inactive)
O=c1[nH]c(-c2cccs2)nc2ccccc12	–	10.3% (inactive)
Cn1c(SCC(=O)N2CCOCC2)nnc1-c1ccc(NC(=O)c2ccccc2F)cc1	50.1 µM (active)	–
COc1cc(NC(=S)NCc2ccco2)c(OC)cc1Cl	50.1 µM (active)	–
COc1ccc(S(=O)(=O)N2CCOCC2)cc1C(=O)NC1CCCCC1	–	18.8% [at 102 µM] (inactive)
CCOc1ccccc1NC(=O)C1CCC(CNc2c(N3CCOCC3)c(=O)c2=O)CC1 (centres undefined)	–	-5.96% [at 102 µM] (inactive)
CCN(C(=O)COC(=O)c1sccc1C)c1c(N)n(Cc2ccccc2)c(=O)[nH]c1=O	–	4.77% [at 0.501 µM] (inactive)
O=C(c1cccc2ccccc12)N1CCN(c2ccccc2F)CC1	2.82 µM (active)	–
CCN1C(=NCCc2cccnc2)N[C@@H](c2ccccc2)[C@H](C(=O)OC)[C@H]1C	–	-5.2% [at 12.7 µM] (inactive)
Cc1csc2nc(COc3ccc(NC(=O)COc4ccccc4)cc3)cc(=O)n12	–	-2.98% (inactive)
CN(C(=O)c1ccc2c(c1)N(Cc1cccc(Cl)c1)C(=O)c1ccccc1S2=O)C1CCCCC1 (centres undefined)	–	-25.6% (inactive)
COc1ccc(C(=O)N/N=C2\CCS(=O)(=O)c3ccc(F)cc32)cc1OC	–	27.4% [at 12.7 µM] (inactive)
CC(=O)c1ccc(NC(=O)Nc2ccc([N+](=O)[O-])cc2C)cc1	–	15.9% (inactive)
Cc1ccc(C(=O)Nc2ccc(OCc3cc(=O)n4c(C)csc4n3)cc2)cc1	–	4.04% (inactive)
O=S(=O)(NC(=S)Nc1ccccc1)c1ccc(F)cc1	1.58 µM (active)	–
Cc1nn(Cc2ccccc2)c(C)c1CNC(=O)c1ccc(F)c(S(=O)(=O)N2CCOCC2)c1	–	-14.2% [at 12.7 µM] (inactive)
COc1ccc(C(=O)NCC(c2ccc(N(C)C)cc2)N2CCc3ccccc32)c(OC)c1 (centres undefined)	–	-10.2% (inactive)
O=C(Nc1cccc2cccnc12)c1cccc2c(Br)cccc12	–	-2.34% (inactive)
